Experiment [1] can be described thus: Vero cells viability qHTS for Zika virus inhibitors (AID 1347167). Note: potency is the fitted concentration of half-maximal effect. The method in brief:
(§1)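 Counter-screen for cytotoxicity of hits from NS2B-NS3 protease qHTS. Overnight-attached cells (2.5 x 10^5 cells/mL, DMEM/4% FBS) were dosed in titration, incubated 24 to 48 hours, then assayed by CellTiter Glo.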
(In qHTS, concentration-response curves come from the screen itself.)

Experiment [2] is described as follows: HepG2 cells viability qHTS for Zika virus inhibitors (AID 1347168). The method in brief: as §1
The nature of experiment [3]: Tertiary RLuc qRT-PCR qHTS assay for Zika virus inhibitors (AID 1347169). Note: nearly all actives have a fitted effect of over 55% in size. Note: potency is the fitted concentration of half-maximal effect. The procedure, abridged: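 Vero cells (1,000/well) infected with recombinant ZIKV-RLuc (Cambodian) at MOI 1-2 after compound addition, 48-72 hrs at 37 degrees C. Live-cell Renilla luciferase substrate added; luminescence read after 1-1.5 hrs.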
Experiment [4] can be described thus: A High-Content qHTS Against Drug Library for the Identification of Small Molecules that Inhibit DYT1 Early Onset Primary Dystonia-Associated Cell Pathology (AID 1645839; calls by dose curve; note: series mostly up to about 46 µM). The procedure, abridged: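 Readout: %pathology, the punctate EGFP-TorsinA distribution from imaging, as the primary channel and cell count as the toxicity counterscreen. HEK293 Flp-In cells expressing delE TorsinA were induced with tetracycline and treated with compound for 48 h.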

Experiment [5] is described as follows: qHTS to identify inhibitors of the type 1 interferon - major histocompatibility complex class I in skeletal muscle: primary screen against the NCATS Pharmaceutical Collection (AID 1347407).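 Note: luminescence of HiBiT knocked into endogenous HLA-B as interferon-induced MHC class I level.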 Note: potency is the fitted concentration of half-maximal effect. The procedure, abridged:
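Immortalized human myoblasts (C25cl48) with HiBiT knocked into endogenous HLA-B*08:01 were stimulated with 4.0 ng/ml IFN-beta and treated with compounds ([…] top 46 uM) for 24 hrs at 37 C. HiBiT lytic luminescence read.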

Experiment [6] in a line: qHTS for inhibitors of adenylyl cyclases using a fission yeast platform: a pilot screen against the NCATS LOPAC library (AID 1347410). The procedure, abridged:
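S. pombe CHP2027 (AC9-GNAS-PDE4D2) carrying PKA-repressed fbp1-GFP, incubated 18 h at 30C in EMM with LOPAC compounds at up to 57 uM. GFP gain-of-signal read by laser scanning cytometry; DMSO negative control.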

The target of experiment [7] is Protein phosphatase 1D (Homo sapiens) (UniProt O15297). The experiment can be described thus: RapidFire Mass Spectrometry qHTS Assay for Modulators of WT P53-Induced Phosphatase 1 (WIP1) (AID 1347424).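 Note: amount of dephosphorylated VEPPL-S-QETFS peptide product formed by WIP1; series mostly up to about 63 µM.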 The method in brief:
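WIP1 (10 nM final) was preincubated 1 h at room temperature with compounds in Tris-HCl pH 7.5, 30 mM MgCl2, TCEP, EGTA, BSA; 2 uM VEPPL-pS-QETFS phosphopeptide was added for 5 min, quenched with formic acid, and dephosphorylated product quantified by RapidFire MS.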

Experiment [8] shares this target. Kind of experiment: Rhodamine-PBP qHTS Assay for Modulators of WT P53-Induced Phosphatase 1 (WIP1) (AID 1347425). The method in brief:
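Steps: enzyme with Rh-PBP sensor and compounds, room-temperature incubation of 1 hr, baseline read, addition of VEPPL-pS-QETFS (10 uM final), kinetic fluorescence reads at 525/598 nm. Activity equals final minus baseline signal.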

For experiment [9], the target named is Single-stranded DNA cytosine deaminase (Homo sapiens) (UniProt Q9GZX7). The experiment can be described thus: Validation qHTS assay for inhibitors of Activation Induced Cytidine Deaminase (AID): AID signal (AID 1347429). The procedure, abridged:
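Fluorescence at 540 nm excitation and 590 nm emission reports ssDNA cytosine deamination by AID, with UDG in the same well. Compound-treated reactions ran 4 hr at room temperature with DJC20/DJC23 substrate, followed by 30 min NaOH treatment.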

Experiment [10] can be described thus: Primary qHTS for inhibitors of La Crosse Virus (LACV) - induced cell death in SH-SY5Y cells (AID 1508616).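 Note: top concentration of the series differs between compounds; higher means more rescue of cells from virus-induced death.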 The method in brief: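 Protection against LACV-induced cell death is scored in SH-SY5Y cells exposed to compounds and virus (0.01 MOI) for 6 days. Data normalized to virus-infected DMSO wells and virus-free DMSO wells.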
Experiment [11] deals with Calcium and integrin-binding protein 1 (Homo sapiens) (UniProt Q99828). Kind of experiment: Validation qHTS for Identification of Calcium Integrin Binding protein 1 (CIB1) Competitor (AID 1508618). The procedure, abridged: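 In this qHTS validation, the LOPAC set (up to 114 uM) was tested for blocking CIB1 binding to a fluorescein-tagged alphaIIb peptide, with FP detection at 480/540 nm.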
Calcium and integrin-binding protein 1 (Homo sapiens), sequence (Q99828 whole entry, looked up): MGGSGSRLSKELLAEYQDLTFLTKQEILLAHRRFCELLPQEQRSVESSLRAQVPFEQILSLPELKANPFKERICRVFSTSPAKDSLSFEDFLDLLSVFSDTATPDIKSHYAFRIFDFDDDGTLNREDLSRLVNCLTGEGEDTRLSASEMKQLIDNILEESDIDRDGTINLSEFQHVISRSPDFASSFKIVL

For experiment [12] the target is unchanged. The experiment can be described thus: Primary qHTS for Identification of Calcium Integrin Binding Protein 1 (CIB1) Competitor (AID 1508620).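 Note: GST tagged CIB1 binding a fluorescein labelled alphaIIb integrin peptide tracer; top concentration of the series differs between compounds.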 The method in brief:
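Fluorescence polarization competition: CIB1-GST (1 uM final) preincubated with compound 15 min at room temperature, then FITC-labeled alphaIIb peptide (100 nM final) added for another 15 min. Polarization read at Ex 480/Em 540.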

Experiment [13] can be described thus: qHTS to identify inhibitors of the type 1 interferon - major histocompatibility complex class I in skeletal muscle: primary screen against the NCATS LOPAC collection (AID 1347405).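 Note: lytic HiBiT luminescence reporting HLA-B protein level.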 The procedure, abridged: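 Luminescence from HiBiT fused to endogenous HLA-B in CRISPR-engineered human myoblasts served as the read-out. Cells received 4.0 ng/ml IFN-beta plus compound (seven concentrations, 1:4.3 steps, highest 46 uM final) for 24 hrs before lytic detection.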

The nature of experiment [14]: Primary qHTS for small molecule stabilizers of the endoplasmic reticulum resident proteome: Secreted ER Calcium Modulated Protein (SERCaMP) assay (AID 1508630). The procedure, abridged: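 GLuc-SERCaMP-expressing SH-SY5Y cells, pretreated 16 h with compound, are challenged with thapsigargin to empty ER calcium stores; after 4 h, coelenterazine is added directly to the medium and luminescence is imaged.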

For experiment [15], the target named is Calcium and integrin-binding protein 1 (Homo sapiens) (UniProt Q99828). Kind of experiment: Confirmatory qHTS for Identification of Calcium Integrin Binding Protein 1 (CIB1) Competitor (AID 1508617). Note: nearly all actives have a fitted effect of over 65% in size. The method in brief:
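Binding competition between test compounds and fluorescent alphaIIb peptide for 1 uM CIB1-GST is monitored by FP at 480/540 nm. Final compound range is up to 114 uM; unlabeled peptide serves as reference competitor.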

A short description of experiment [16]: qHTS to identify inhibitors of the type 1 interferon - major histocompatibility complex class I in skeletal muscle: primary screen against the NCATS Mechanism Interrogation Plate v5.0 (MIPE) Libary (AID 1347411). Note: potency is the fitted concentration of half-maximal effect; nearly all actives have a fitted effect of over 65% in size. The method in brief:
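Luminescence from HiBiT-tagged endogenous HLA-B*08:01 served as the MHC class I read-out. CRISPR-engineered C25cl48 human myoblasts received 4.0 ng/ml IFN-beta plus compound for 24 hrs, with an 11-point, 1:3 series topping at 46 uM final.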

Structures are written as SMILES. Several values for one entry are separate records, joined by “and”; a condition that tells them apart may be missing. Equal entries are not always repeated. Values without a mark were called inactive. Inconclusive results are not listed. Activity calls are given as the source filed them. Unless noted, calls come from the whole dose curve; as a rule, active = well fitted curve in the direction sought with a large enough effect; inconclusive = small, poorly fitted or top-dose-only effect, or another doubt; inactive = no such curve, though single readings can be large; an effect the other way counts as inactive or inconclusive.

Single-stranded DNA cytosine deaminase (Homo sapiens), sequence (Q9GZX7 whole entry, looked up): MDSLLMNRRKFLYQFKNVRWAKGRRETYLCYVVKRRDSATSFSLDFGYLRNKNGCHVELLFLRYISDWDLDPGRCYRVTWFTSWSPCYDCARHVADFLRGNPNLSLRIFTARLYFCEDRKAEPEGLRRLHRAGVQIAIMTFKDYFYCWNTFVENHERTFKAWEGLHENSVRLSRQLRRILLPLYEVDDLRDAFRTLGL
Protein phosphatase 1D (Homo sapiens), sequence (O15297 whole entry, looked up): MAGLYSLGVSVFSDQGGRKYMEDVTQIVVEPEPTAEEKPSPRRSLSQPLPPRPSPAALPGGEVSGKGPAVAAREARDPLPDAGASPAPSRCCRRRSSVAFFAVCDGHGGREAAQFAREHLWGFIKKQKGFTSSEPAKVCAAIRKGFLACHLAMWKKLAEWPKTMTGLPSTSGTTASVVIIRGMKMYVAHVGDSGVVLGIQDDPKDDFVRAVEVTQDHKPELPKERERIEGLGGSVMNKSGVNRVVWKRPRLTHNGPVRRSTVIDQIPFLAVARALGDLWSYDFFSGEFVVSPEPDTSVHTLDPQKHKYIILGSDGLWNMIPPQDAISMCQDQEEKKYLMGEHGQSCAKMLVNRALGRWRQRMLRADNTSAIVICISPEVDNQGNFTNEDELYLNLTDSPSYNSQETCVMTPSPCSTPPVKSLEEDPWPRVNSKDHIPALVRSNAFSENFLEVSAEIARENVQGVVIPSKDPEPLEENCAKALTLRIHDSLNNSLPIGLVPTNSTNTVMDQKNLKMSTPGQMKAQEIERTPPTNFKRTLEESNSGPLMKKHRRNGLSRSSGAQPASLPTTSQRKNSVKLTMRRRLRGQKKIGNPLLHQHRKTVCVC

As for `CC(C)(O)c1ccccc1CC[C@@H](SCC1(CC(=O)O)CC1)c1cccc(/C=C/c2ccc3ccc(Cl)cc3n2)c1`, the Potency result in experiment [1], in experiment [3] and in [4] was “inactive” throughout. For the same compound, the compound was classed as inactive in experiment [2].

On to `C#CCN(C)Cc1ccccc1`, for which the Potency result in experiment [5] and in [9] was “inactive” throughout. Also, the compound was called inactive in experiment [6], in [7], in experiment [8], in [10], in [11] and in experiment [12].

`CC(C)(C(=O)O)c1ccc(C(O)CCCN2CCC(C(O)(c3ccccc3)c3ccccc3)CC2)cc1` (stereo not drawn): the Potency entry in experiment [13], in [5] and in experiment [4] was “inactive” in each case. The compound was called inactive in [6], in experiment [7], in experiment [8] and in experiment [10].

Consider `CC(CN1c2ccccc2Sc2ccccc21)N(C)C` (stereo not drawn), for which the Potency entry in experiment [5] and in [9] was “inactive” throughout. Also, the result in experiment [6], in experiment [7], in experiment [8], in [10], in experiment [11] and in experiment [12] was inactive.

Consider `C[C@]12CC[C@@H]3c4ccc(O)cc4CC[C@H]3[C@@H]1CCC2=O`, for which the Potency result in [5], in [9], in experiment [14] and in experiment [4] was “inactive” in each case. Further, the compound was classed as inactive in [6], in experiment [7], in [8], in [10], in experiment [11] and in experiment [12].

As to `N[C@H](C(=O)O)c1ccc(O)cc1`, the Potency result in [1], in experiment [3] and in experiment [5] was “inactive” in each case. Further, the outcome in experiment [2], in [7], in [8], in [10] and in experiment [12] was inactive.

For the compound `Cc1cc(C(C#N)c2ccc(Cl)cc2)c(Cl)cc1NC(=O)c1cc(I)cc(I)c1O` (stereo not drawn), the Potency in experiment [1] is 13.1 µM (active); in [3] it was 6.58 µM (active) and 16.5 µM (active). In addition, the compound was classed as inactive in experiment [2] and in experiment [10]. Besides, the Potency entry in experiment [5] and in experiment [15] was “inactive” in each case.

As for `CC(CN(C)C)CN1c2ccccc2CCc2ccccc21` (stereo not drawn), the Potency result in [5] and in [9] was “inactive” in each case. In addition, the result in [6], in experiment [7], in experiment [8], in [10], in experiment [11] and in experiment [12] was inactive.

As to `CCN(CC)C(C)CN1c2ccccc2Sc2ccccc21` (stereo not drawn), the Potency entry in experiment [5], in [9], in [14] and in experiment [4] was “inactive” in each case. In addition, the call in experiment [6], in [7], in experiment [8], in [10], in experiment [11] and in experiment [12] was inactive.

Regarding `CCN(CC)CCNC(=O)c1cc(Cl)c(N)cc1OC`, the Potency entry in experiment [13], in experiment [5], in experiment [9], in [14] and in experiment [4] was “inactive” throughout. For the same compound, the result in experiment [6], in experiment [7], in experiment [8], in experiment [10], in [11] and in experiment [12] was inactive.

Regarding `C[C@]12C[C@H](O)[C@H]3[C@@H](CCC4=CC(=O)CC[C@@]43C)[C@@H]1CC[C@@H]2C(=O)CO`, the Potency entry in [5], in [9] and in experiment [14] was “inactive” each time. Further, the result in experiment [6], in experiment [7], in [8], in experiment [10], in experiment [11] and in experiment [12] was inactive.

As to `CC[C@H]1CN2CCc3cc(OC)c(OC)cc3[C@@H]2C[C@@H]1C[C@H]1NCCc2cc(OC)c(OC)cc21`, the results for the Potency in experiment [5] and in experiment [16] were 264 nM (active) and 658 nM (active), respectively. In addition, the compound was called inactive in [6], in experiment [7], in [8], in experiment [11] and in experiment [12]. The Potency entry in experiment [9] and in experiment [14] was “inactive” throughout.

(Values after PubChem BioAssay (NCATS).)
